Pf growth 48h – P. falciparum growth inhibition at 48 hours (one generation). P. falciparum luciferase growth in erythrocytes, 48 h. Potency, µM (series often up to 28.7 µM), for inactives: at the top dose activity change, negative = inhibition, usual class: inhibitors. 5.9% of 310,000 active. AID 504832; also: potency is read from the fitted curve at half-maximal effect; % is scaled to controls: 0 for no effect and ±100 for the full control effect
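Luciferase-expressing P. falciparum in infected erythrocytes (2% hematocrit, 0.1% parasitemia final) in RPMI 1640/0.5% Albumax were exposed to compound for 48 hours at 37 C, 5% CO2; growth read as luminescence.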
Cycloheximide cs – counter-screen for Shiga toxin inhibitors: cycloheximide protein synthesis inhibition. cell reporter, cycloheximide protein synthesis inhibition counterscreen. 12% of 300,000 active. max response, %; in the data active = max response mostly above about 13%, no sharp cut-off; inactive = mostly below about 14%; also: read at 38.3 µM for the half of the compounds with a filed dose; 0% is about no effect
HCMV antiviral – human cytomegalovirus inhibition; HFF cells, HCMV-luciferase reporter, 72 h; active compounds read low; activity change, negative = inhibition, % at 57.5 µM; 4.5% of 410,000 active; AID 1259415; in the data active = activity change below about -60%; inconclusive = no clear call, values can overlap the other calls; inactive = above about -39%; also: % is scaled to controls: 0 for no effect and ±100 for the full control effect
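Human foreskin fibroblasts infected with luciferase-reporter HCMV at MOI 1 PFU/cell, compounds at two doses. Luciferase measured 72 h post infection; normalized to buffer-only basal and Salinomycin (10uM) controls.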
Pf growth 96h – P. falciparum growth inhibition at 96 hours; P. falciparum luciferase reporter growth, 96 h; Potency, µM (highest dose often 28.7 µM), for inactives: top-dose activity change, negative = inhibition, most hits filed as inhibitors; 6.9% of 320,000 active; AID 504834; also: potency is read from the fitted curve at half-maximal effect; % is scaled to controls: 0 for no effect and ±100 for the full control effect
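P. falciparum expressing integrated firefly luciferase grown in erythrocytes (2% hematocrit, 0.05% parasitemia final) with compounds for 96 hours at 37 C, 5% CO2. Growth inhibition read as loss of luminescence after adding luciferase detection reagent.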
Shiga inhibitor – blocks Shiga toxin action in Vero cells. Vero cells, Shiga toxin protein synthesis inhibition reporter. inhibition, % at 38.7 µM. 9.2% of 290,000 active; in the data active = inhibition mostly above about 28%, no sharp cut-off; inactive = mostly below about 43%; also: 0% is about no effect
HCV inhibitor – HCV inhibition. Huh7.5.1 HCVcc-Cre infection, luciferase reporter, 44 h. Potency, µM (highest dose often 41.8 µM), for the others: top-dose activity change, negative = inhibition, usual class: inhibitors. 3.4% of 340,000 active. AID 651820; also: potency is read from the fitted curve at half-maximal effect; % is scaled to controls: 0 for no effect and ±100 for the full control effect
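HCVcc-Cre virus at an moi near 0.5 was added right after compound to cells cultured 4 h from seeding (1,000 cells/well). Luciferase activity was determined 44 h later, 15 min after substrate addition at RT.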
Starred values were filed as active, the others as inactive; i = inactive; ? = inconclusive; · = not tested or not shown; + = active, no number. The list is not random: actives were taken first. Their share in the collection is about 21%. Unless noted, calls follow the shape of the dose curve; as a rule, active = well fitted inhibition curve with a large enough effect; inconclusive = small, poorly fitted or top-dose-only effect, or another doubt; inactive = no such curve, though single readings can be large or run the other way.

SMILES | Pf growth 48h | Cycloheximide cs | HCMV antiviral | Pf growth 96h | Shiga inhibitor | HCV inhibitor
COc1ccc(CNC(=O)c2ccc3nc(CCc4ccccc4)oc3c2)cc1OC | · | · | -22 | · | · | ·
CCN(CC)CCC(c1ccc(OC)cc1)c1c(OC)cc(OC)c2c(C)cc(=O)oc12 (stereo unspecified) | · | 53* | · | · | 124* | ·
CCOc1ccc(CNC(=O)CCS(=O)(=O)c2ccc3c(c2)NC(=O)CO3)cc1OC | 6% | -2 | -37 | 14% | 15 | 14%
CCN1C(=O)c2ccccc2Sc2ccc(C(=O)NC(C)C)cc21 | -11% | -2 | -101* | 30% | -3 | 7%
COc1ccc(S(=O)(=O)N(C)C)cc1NCC(=O)Nc1ccc(Br)c(C)c1 | 10µM* | 2 | ? | ? | -15 | 10µM*
NC(=O)c1ccsc1NC(=O)c1ccc(S(=O)(=O)N2CCCCC2)cc1 | · | 46* | -9 | ? | 65* | -25%
O=C(NCCN1CCOCC1)C(=O)c1c[nH]c2ccccc12 | 15% | -4 | 10 | ? | 9 | -9%
CCOc1ccc(CO[C@@H]2O[C@H](CO)[C@@H](O)[C@H](O)[C@H]2NC(C)=O)cc1OC | 35% | 8 | -26 | ? | -3 | -6%
COc1ccc(-c2cc(=O)oc3c(C)c(OC(C)C(=O)NCc4ccccn4)ccc23)cc1 (stereo unspecified) | ? | -1 | -19 | ? | -2 | ?
CC1=C(C(=O)OC2CCCC2)C(c2coc3ccc(C)cc3c2=O)C2=C(CCCC2=O)N1 (stereo unspecified) | ? | -3 | -24 | 4% | -6 | 0%
CCN1c2ccccc2N(C)C1(C)c1ccccc1 (stereo unspecified) | 2.6µM* | -3 | · | 0% | -12 | -27%
CCOc1cc(CNc2ccc(S(N)(=O)=O)cc2)cc(Cl)c1OC | 3% | -2 | -27 | -3% | 4 | 19%
COc1ccc(S(=O)(=O)N2CCN(C(=O)c3ccc(C)o3)CC2)cc1 | ? | 10 | 0 | ? | -12 | 14%
O=C(COC(=O)c1ccccn1)c1cccc(Br)c1 | 6% | 5 | 37 | 3% | 15 | 23%
O=C(/C=C/c1ccc([N+](=O)[O-])cc1)c1ccco1 | 7% | -3 | 16 | ? | -3 | 7%
CCOC(=O)Cc1ccc(Nc2nc(NCc3ccccc3)nc3ccsc23)cc1 | · | · | 23 | · | · | ·
CC1(C(=O)OCc2cc(=O)n3cc(Br)ccc3n2)CC1(Cl)Cl (stereo unspecified) | 297% | 36* | 22 | 103% | 78* | -5%
CSc1ccccc1NC(=O)CSc1cccc[n+]1[O-] | · | · | -100* | · | · | 11%
NC(=O)C1(NC2CCCCC2)CCN(Cc2ccccc2)CC1 | · | · | -4 | · | · | ?
O=C(Nc1ccc2c(c1)OCO2)c1cccs1 | 53% | 61* | 33 | 7% | 197* | 11%
CCOC(=O)C1=C(CNCCc2ccc(Cl)cc2)NC(=O)NC1c1cccc([N+](=O)[O-])c1 (stereo unspecified) | ? | -3 | -6 | 17% | -8 | ?
Cc1ccc(-n2cc(-c3ccccc3)[nH]c2=O)cc1F | 181% | 46* | 83 | ? | 115* | 9%
CC(=O)c1ccc(COC(=O)c2ccccc2NC(=O)C(C)C)cc1 | 9% | -1 | · | 14% | 17 | ·
CCOc1cccc(C(=O)Nc2ccc(-c3nc4ncccc4o3)cc2C)c1 | · | · | -16 | · | · | ·
CCOc1cc(C(=O)OC(C)C(=O)Nc2ccc(NC(C)=O)cc2)ccc1OCC(=O)N1CCCCC1 (stereo unspecified) | -16% | -1 | 28 | ? | 8 | -13%
SMILES | Pf growth 48h | Cycloheximide cs | HCMV antiviral | Pf growth 96h | Shiga inhibitor | HCV inhibitor
CCc1nnc(NC(=O)CSC(=S)N2CCOCC2)s1 | -21% | -1 | -98* | -14% | -17 | 18%
COc1ccc([N+](=O)[O-])cc1NCC(=O)Nc1cc(S(=O)(=O)N2CCCCC2)ccc1C | 12µM* | · | -99* | ? | · | 11µM*
COc1ccc(-c2nnn(Cc3ccccc3)n2)cc1 | 42% | 44* | 128 | 13µM* | 86* | 8%
COC(=O)c1ccc(NC(=O)Nc2ccc(F)cc2)cc1 | ? | 26* | 40 | ? | 107* | ?
COc1cc(C2NC(=O)c3ccccc3O2)cc(OC)c1OC (stereo unspecified) | · | 5 | 8 | ? | 14 | -8%
CCOC(=O)C1=C(CN2CCN(C(=O)c3ccco3)CC2)NC(=O)NC1c1ccc(OC(C)C)cc1 (stereo unspecified) | 12µM* | 10 | -14 | ? | -3 | -12%
Clc1ccccc1C1SCC2Nc3ccccc3CN21 (stereo unspecified) | 2% | 49* | 37 | ? | 47 | -26%
Cn1cnc2cc(NC(=O)COc3ccccc3)ccc21 | 79% | 38* | 16 | -1% | 76* | 13%
O=C(Nc1ccc(F)cc1)Nc1sccc1-c1nc2ccccc2s1 | 8.3µM* | 9 | 17 | ? | 23 | ?
CN(Cc1ccco1)C(=O)c1ccc(S(=O)(=O)N2CCCCCC2)cc1 | 6% | · | -23 | -30% | · | 6%
CC(C)CC(=O)Nc1ccc2oc(-c3ccncc3)nc2c1 | 114% | 24* | 34 | ? | 59* | -17%
O=c1cnc2ccccc2n1Cc1ccc(Br)cc1 | 27% | 18* | 27 | 18% | 56* | ?
CCCC(=O)Nc1cccc(-c2nc3ccccc3o2)c1 | 42% | 26* | 46 | · | 33 | ?
C[N+](C)(C)CC1CCCc2ccccc2C1=O (stereo unspecified) | · | · | ? | · | · | 11µM*
CCOC(=O)[C@]12CCC=C1N(Cc1ccco1)C(=O)[C@H](CC(=O)NCc1ccc(C)o1)C2 | · | · | -1 | · | · | ·
CCO[C@H]1OC(C(=O)NCc2ccccc2)=C[C@@H](C(C)(C)C)[C@@H]1CCCO | · | · | 29 | · | · | 1%
Cc1cc(C(=O)N2CCC(C)(C(=O)NS(=O)(=O)C3CC3)C2)n(C(C)(C)C)n1 (stereo unspecified) | · | · | 18 | · | · | ·
c1ccc(C2(Cn3ccc4ccccc43)OCCO2)cc1 | 13µM* | -2 | -39 | ? | -4 | ?
C1=Nc2ccccc2CN1c1ccccc1 | 126% | 65* | -36 | -9% | 93* | 5%
Cc1nn(-c2nnc(NCc3ccccc3)nn2)c(C)c1Br | 0.59µM* | 11 | -34 | 0.33µM* | 17 | -26%
CC1CCOC(c2coc3ccccc3c2=O)O1 (stereo unspecified) | 162% | 59* | 135 | 182% | 54* | 14%
COc1ccccc1C(=O)NNC(=O)c1ccc(O)cc1 | · | · | 71 | · | · | ·
